# From the supplement of paper PMC4466140
# Legend:
# Test in all cases: SPOT peptide array binding signal intensity (averaged, normalized) (arbitrary units (background-subtracted, floor 0; scale differs between SH3 domains)); higher = stronger binding of the SH3 domain to the peptide
# AgAbp1 = molecular target: AgAbp1
# Outline: (§1)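 To measure binding, SH3 domains from four yeast species were fused to GST, expressed in E. coli BL21(DE3) and purified on glutathione Sepharose. Each domain was incubated at 10 μg/ml overnight at 4°C on cellulose membranes with synthetic 15-mer peptides whose cysteines were replaced by serines. Anti-GST antibody, an HRP anti-mouse secondary and luminol were used for detection, and images were quantified with Genespotter. Reported binding signal is normalized, background-subtracted spot intensity averaged over replicates, in arbitrary units that differ between domains.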
# AgBbc1 = molecular target: AgBbc1
# Outline: as §1
# AgBem1-D1 = molecular target: AgBem1-D1
# Outline: as §1
# AgBzz1-D1 = molecular target: AgBzz1-D1
# Outline: as §1
# AgBzz1-D2 = molecular target: AgBzz1-D2
# Outline: as §1
# AgCyk3 = molecular target: AgCyk3
# Outline: as §1
# AgFus1 = molecular target: AgFus1
# Outline: as §1
# AgHof1 = molecular target: AgHof1
# Outline: as §1
# AgHse1 = molecular target: AgHse1
# Outline: as §1
# AgLsb1 = molecular target: AgLsb1
# Outline: as §1
# AgLsb4 = molecular target: AgLsb4
# Outline: as §1
# AgMyo5 = molecular target: AgMyo5
# Outline: as §1
# AgNbp2 = molecular target: AgNbp2
# Outline: as §1
# AgRvs167 = molecular target: AgRvs167
# Outline: as §1
# AgSho1 = molecular target: AgSho1
# Outline: as §1
# AgSla1-D1-D2 = molecular target: AgSla1-D1-D2
# Outline: as §1
# AgSla1-D3 = molecular target: AgSla1-D3
# Outline: as §1
# CaAbp1-D1 = molecular target: CaAbp1-D1
# Outline: as §1
# CaAbp1-D2 = molecular target: CaAbp1-D2
# Outline: as §1
# CaBbc1 = molecular target: CaBbc1
# Outline: as §1
# CaBem1-D1 = molecular target: CaBem1-D1
# Outline: as §1
# CaBzz1-D1 = molecular target: CaBzz1-D1
# Outline: as §1
# CaBzz1-D2 = molecular target: CaBzz1-D2
# Outline: as §1
# CaCyk3 = molecular target: CaCyk3
# Outline: as §1
# CaFus1 = molecular target: CaFus1
# Outline: as §1
# CaHof1 = molecular target: CaHof1
# Outline: as §1
# CaHse1 = molecular target: CaHse1
# Outline: as §1
# CaLsb1 = molecular target: CaLsb1
# Outline: as §1
# CaLsb4 = molecular target: CaLsb4
# Outline: as §1
# CaMyo5 = molecular target: CaMyo5
# Outline: as §1
# CaNbp2 = molecular target: CaNbp2
# Outline: as §1
# CaRvs167 = molecular target: CaRvs167
# Outline: as §1
# CaRvs167-3 = molecular target: CaRvs167-3
# Outline: as §1
# CaSho1 = molecular target: CaSho1
# Outline: as §1
# CaSla1-D1-D2 = molecular target: CaSla1-D1-D2
# Outline: as §1
# CaSla1-D3 = molecular target: CaSla1-D3
# Outline: as §1
# ScAbp1 = molecular target: ScAbp1
# Outline: as §1
# ScBbc1 = molecular target: ScBbc1
# Outline: as §1
# ScBem1-D1 = molecular target: ScBem1-D1
# Outline: as §1
# ScBzz1-D1 = molecular target: ScBzz1-D1
# Outline: as §1
# ScBzz1-D2 = molecular target: ScBzz1-D2
# Outline: as §1
# ScCyk3 = molecular target: ScCyk3
# Outline: as §1
# ScFus1 = molecular target: ScFus1
# Outline: as §1
# ScHof1 = molecular target: ScHof1
# Outline: as §1
# ScHse1 = molecular target: ScHse1
# Outline: as §1
# ScLsb1 = molecular target: ScLsb1
# Outline: as §1
# ScLsb2 = molecular target: ScLsb2
# Outline: as §1
# ScLsb3 = molecular target: ScLsb3
# Outline: as §1
# ScLsb4 = molecular target: ScLsb4
# Outline: as §1
# ScMyo3 = molecular target: ScMyo3
# Outline: as §1
# ScMyo5 = molecular target: ScMyo5
# Outline: as §1
# ScNbp2 = molecular target: ScNbp2
# Outline: as §1
# ScPex13 = molecular target: ScPex13
# Outline: as §1
# ScRvs167 = molecular target: ScRvs167
# Outline: as §1
# ScSho1 = molecular target: ScSho1
# Outline: as §1
# ScSla1-D1-D2 = molecular target: ScSla1-D1-D2
# Outline: as §1
# ScSla1-D3 = molecular target: ScSla1-D3
# Outline: as §1
# SpAbp1-D1 = molecular target: SpAbp1-D1
# Outline: as §1
# SpBbc1 = molecular target: SpBbc1
# Outline: as §1
# SpBzz1-D1 = molecular target: SpBzz1-D1
# Outline: as §1
# SpBzz1-D2 = molecular target: SpBzz1-D2
# Outline: as §1
# SpCyk3 = molecular target: SpCyk3
# Outline: as §1
# SpHof1 = molecular target: SpHof1
# Outline: as §1
# SpHof1-2 = molecular target: SpHof1-2
# Outline: as §1
# SpHof1-3 = molecular target: SpHof1-3
# Outline: as §1
# SpHse1 = molecular target: SpHse1
# Outline: as §1
# SpLsb1 = molecular target: SpLsb1
# Outline: as §1
# SpLsb4 = molecular target: SpLsb4
# Outline: as §1
# SpMyo1 = molecular target: SpMyo1
# Outline: as §1
# SpNbp2 = molecular target: SpNbp2
# Outline: as §1
# SpPex13 = molecular target: SpPex13
# Outline: as §1
# SpRvs167 = molecular target: SpRvs167
# Outline: as §1
# SpSla1-D1-D2 = molecular target: SpSla1-D1-D2
# Outline: as §1
# SpSla1-D3 = molecular target: SpSla1-D3
# Outline: as §1
binder,measurement,setting,value
KDKSRPPRPPPKPLH,SPOT peptide array binding signal intensity,AgAbp1,917
same,SPOT peptide array binding signal intensity,AgBbc1,282
same,SPOT peptide array binding signal intensity,AgBem1-D1,30
same,SPOT peptide array binding signal intensity,AgBzz1-D1,257
same,SPOT peptide array binding signal intensity,AgBzz1-D2,119
same,SPOT peptide array binding signal intensity,AgCyk3,≤ 0
same,SPOT peptide array binding signal intensity,AgFus1,≤ 0
same,SPOT peptide array binding signal intensity,AgHof1,55.8
same,SPOT peptide array binding signal intensity,AgHse1,27
same,SPOT peptide array binding signal intensity,AgLsb1,7.5
same,SPOT peptide array binding signal intensity,AgLsb4,11.5
same,SPOT peptide array binding signal intensity,AgMyo5,≤ 0
same,SPOT peptide array binding signal intensity,AgNbp2,138
same,SPOT peptide array binding signal intensity,AgRvs167,1.33
same,SPOT peptide array binding signal intensity,AgSho1,71.5
same,SPOT peptide array binding signal intensity,AgSla1-D1-D2,≤ 0
same,SPOT peptide array binding signal intensity,AgSla1-D3,7.5
same,SPOT peptide array binding signal intensity,CaAbp1-D1,298
same,SPOT peptide array binding signal intensity,CaAbp1-D2,780
same,SPOT peptide array binding signal intensity,CaBbc1,240
same,SPOT peptide array binding signal intensity,CaBem1-D1,382
same,SPOT peptide array binding signal intensity,CaBzz1-D1,3930
same,SPOT peptide array binding signal intensity,CaBzz1-D2,748
same,SPOT peptide array binding signal intensity,CaCyk3,23.5
same,SPOT peptide array binding signal intensity,CaFus1,≤ 0
same,SPOT peptide array binding signal intensity,CaHof1,≤ 0
same,SPOT peptide array binding signal intensity,CaHse1,67
same,SPOT peptide array binding signal intensity,CaLsb1,0.5
same,SPOT peptide array binding signal intensity,CaLsb4,158
same,SPOT peptide array binding signal intensity,CaMyo5,≤ 0
same,SPOT peptide array binding signal intensity,CaNbp2,88.5
same,SPOT peptide array binding signal intensity,CaRvs167,8.67
same,SPOT peptide array binding signal intensity,CaRvs167-3,0.5
same,SPOT peptide array binding signal intensity,CaSho1,≤ 0
same,SPOT peptide array binding signal intensity,CaSla1-D1-D2,602
same,SPOT peptide array binding signal intensity,CaSla1-D3,21.5
same,SPOT peptide array binding signal intensity,ScAbp1,670
same,SPOT peptide array binding signal intensity,ScBbc1,8.5
same,SPOT peptide array binding signal intensity,ScBem1-D1,≤ 0
same,SPOT peptide array binding signal intensity,ScBzz1-D1,123
same,SPOT peptide array binding signal intensity,ScBzz1-D2,≤ 0
same,SPOT peptide array binding signal intensity,ScCyk3,≤ 0
same,SPOT peptide array binding signal intensity,ScFus1,≤ 0
same,SPOT peptide array binding signal intensity,ScHof1,≤ 0
same,SPOT peptide array binding signal intensity,ScHse1,24
same,SPOT peptide array binding signal intensity,ScLsb1,121
same,SPOT peptide array binding signal intensity,ScLsb2,1
same,SPOT peptide array binding signal intensity,ScLsb3,1930
same,SPOT peptide array binding signal intensity,ScLsb4,15.5
same,SPOT peptide array binding signal intensity,ScMyo3,29.5
same,SPOT peptide array binding signal intensity,ScMyo5,49.5
same,SPOT peptide array binding signal intensity,ScNbp2,305
same,SPOT peptide array binding signal intensity,ScPex13,103
same,SPOT peptide array binding signal intensity,ScRvs167,45
same,SPOT peptide array binding signal intensity,ScSho1,171
same,SPOT peptide array binding signal intensity,ScSla1-D1-D2,266
same,SPOT peptide array binding signal intensity,ScSla1-D3,11.5
same,SPOT peptide array binding signal intensity,SpAbp1-D1,528
same,SPOT peptide array binding signal intensity,SpBbc1,≤ 0
same,SPOT peptide array binding signal intensity,SpBzz1-D1,366
same,SPOT peptide array binding signal intensity,SpBzz1-D2,16.8
same,SPOT peptide array binding signal intensity,SpCyk3,1
same,SPOT peptide array binding signal intensity,SpHof1,≤ 0
same,SPOT peptide array binding signal intensity,SpHof1-2,≤ 0
same,SPOT peptide array binding signal intensity,SpHof1-3,75.5
same,SPOT peptide array binding signal intensity,SpHse1,21.5
same,SPOT peptide array binding signal intensity,SpLsb1,484
same,SPOT peptide array binding signal intensity,SpLsb4,670
same,SPOT peptide array binding signal intensity,SpMyo1,277
same,SPOT peptide array binding signal intensity,SpNbp2,13.5
same,SPOT peptide array binding signal intensity,SpPex13,≤ 0
same,SPOT peptide array binding signal intensity,SpRvs167,129
same,SPOT peptide array binding signal intensity,SpSla1-D1-D2,≤ 0
same,SPOT peptide array binding signal intensity,SpSla1-D3,3
GDHPKGPPPPPPPPD,SPOT peptide array binding signal intensity,AgAbp1,≤ 0
same,SPOT peptide array binding signal intensity,AgBbc1,≤ 0
same,SPOT peptide array binding signal intensity,AgBem1-D1,≤ 0
same,SPOT peptide array binding signal intensity,AgBzz1-D1,440
same,SPOT peptide array binding signal intensity,AgBzz1-D2,43
same,SPOT peptide array binding signal intensity,AgCyk3,≤ 0
same,SPOT peptide array binding signal intensity,AgFus1,3
same,SPOT peptide array binding signal intensity,AgHof1,≤ 0
same,SPOT peptide array binding signal intensity,AgHse1,≤ 0
same,SPOT peptide array binding signal intensity,AgLsb1,≤ 0
same,SPOT peptide array binding signal intensity,AgLsb4,≤ 0
same,SPOT peptide array binding signal intensity,AgMyo5,1010
same,SPOT peptide array binding signal intensity,AgNbp2,3
same,SPOT peptide array binding signal intensity,AgRvs167,≤ 0
same,SPOT peptide array binding signal intensity,AgSho1,3
same,SPOT peptide array binding signal intensity,AgSla1-D1-D2,≤ 0
same,SPOT peptide array binding signal intensity,AgSla1-D3,699
same,SPOT peptide array binding signal intensity,CaAbp1-D1,≤ 0
same,SPOT peptide array binding signal intensity,CaAbp1-D2,≤ 0
same,SPOT peptide array binding signal intensity,CaBbc1,≤ 0
same,SPOT peptide array binding signal intensity,CaBem1-D1,≤ 0
same,SPOT peptide array binding signal intensity,CaBzz1-D1,2370
same,SPOT peptide array binding signal intensity,CaBzz1-D2,1470
same,SPOT peptide array binding signal intensity,CaCyk3,4
same,SPOT peptide array binding signal intensity,CaFus1,19
same,SPOT peptide array binding signal intensity,CaHof1,≤ 0
same,SPOT peptide array binding signal intensity,CaHse1,3.5
same,SPOT peptide array binding signal intensity,CaLsb1,≤ 0
same,SPOT peptide array binding signal intensity,CaLsb4,≤ 0
same,SPOT peptide array binding signal intensity,CaMyo5,34
same,SPOT peptide array binding signal intensity,CaNbp2,≤ 0
same,SPOT peptide array binding signal intensity,CaRvs167,0.333
same,SPOT peptide array binding signal intensity,CaRvs167-3,1
same,SPOT peptide array binding signal intensity,CaSho1,≤ 0
same,SPOT peptide array binding signal intensity,CaSla1-D1-D2,≤ 0
same,SPOT peptide array binding signal intensity,CaSla1-D3,≤ 0
same,SPOT peptide array binding signal intensity,ScAbp1,≤ 0
same,SPOT peptide array binding signal intensity,ScBbc1,≤ 0
same,SPOT peptide array binding signal intensity,ScBem1-D1,≤ 0
same,SPOT peptide array binding signal intensity,ScBzz1-D1,1030
same,SPOT peptide array binding signal intensity,ScBzz1-D2,≤ 0
same,SPOT peptide array binding signal intensity,ScCyk3,≤ 0
same,SPOT peptide array binding signal intensity,ScFus1,≤ 0
same,SPOT peptide array binding signal intensity,ScHof1,≤ 0
same,SPOT peptide array binding signal intensity,ScHse1,16
same,SPOT peptide array binding signal intensity,ScLsb1,≤ 0
same,SPOT peptide array binding signal intensity,ScLsb2,≤ 0
same,SPOT peptide array binding signal intensity,ScLsb3,≤ 0
same,SPOT peptide array binding signal intensity,ScLsb4,≤ 0
same,SPOT peptide array binding signal intensity,ScMyo3,1170
same,SPOT peptide array binding signal intensity,ScMyo5,1020
same,SPOT peptide array binding signal intensity,ScNbp2,3
same,SPOT peptide array binding signal intensity,ScPex13,7.63e-06
same,SPOT peptide array binding signal intensity,ScRvs167,≤ 0
same,SPOT peptide array binding signal intensity,ScSho1,≤ 0
same,SPOT peptide array binding signal intensity,ScSla1-D1-D2,≤ 0
same,SPOT peptide array binding signal intensity,ScSla1-D3,≤ 0
same,SPOT peptide array binding signal intensity,SpAbp1-D1,≤ 0
same,SPOT peptide array binding signal intensity,SpBbc1,≤ 0
same,SPOT peptide array binding signal intensity,SpBzz1-D1,67
